# Measured values taken from PubChem BioAssay (NCATS).
# Inconclusive results are not listed. Entries that show only a call come without a potency. The source made the active and inactive calls. The call rests on the fitted dose curve; in most records, active means well fitted inhibition curve with a large enough effect; inconclusive means small, poorly fitted or top-dose-only effect; inactive means flat fitted curve, though single readings scatter.
# Experiment: qHTS for Inhibitors of Plasmodium falciparum (7G8) proliferation (AID 504316); further: nearly all actives have a fitted effect of over 65% in size
# Settings: P. falciparum 7G8 in erythrocytes, SYBR Green DNA, 72 h; series mostly up to 6.7 µM
# Text: Plasmodium falciparum is a virulent malarial parasite that kills 1-2 million people worldwide each year. Malaria not only inflicts tremendous suffering and morbidity on the human population, but has dramatically influenced the course of civilization with profound sociological and economic implications (Shah, S. 2010). Transmitted by mosquitoes, the sporozoite form of the parasite enters the blood stream to infect hepatocytes, where they become merozoites that infect red blood cells (erythrocytes). Within erythrocytes, merozoites begin a […] cycle of growth and division, after which the parasite is released to infect new red blood cells. Gametocytes, which form within erythrocytes as well, circulate in the bloodstream and are ingested by the mosquito, thereby completing the life cycle (see CDC website). To profile malarial lines for differential chemical responses and to identify inhibitors of malarial growth, an assay that measures P. falciparum growth and replication within erythrocytes was employed. This assay uses a DNA binding fluorescent dye (SYBR Green) to detect parasite DNA following cell lysis. Because mature erythrocytes lack DNA, only Plasmodium-derived DNA is detected. The P. falciparum line cp250, derived from a malarial isolate from Cambodia, (Mu, J., et al. 2010) was added to the panel of lines, Dd2, HB3, 7G8 and GB4 in this study. Laboratory of Assay Development and Screening Technology [ADST] and NIH Chemical Genomics Center [NCGC] Boston University, Chemistry Department, Center for Chemical Methodology and Library Development [CMLD-BU] NIH National Institute of Allergy and Infectious Diseases [NIAID]
# ADST Assay Protocol Summary: The 1536-well SYBR Green viability assay was based on the method of Bennett et al (2004) and described previously in 1536-well format (Yuan J., et al. 2009). For screening 3 ul culture medium was dispensed into 1536 well black clear bottom plates (Aurora Biotechnologies) using a Multidrop Combi (Thermo Fisher Scientific Inc.), 23 nL compounds in DMSO were added by a pin transfer (Cleveland, P.H. and Koutz, P.J, 2005) using a pin tool-based delivery system (Kalypsys), and 5 ul of erythrocytes infected with P. falciparum one of five lines (cp250, Dd2, HB3, 7G8 or GB4, 0.3% parasitemia, 2.5% hematocrit final concentration) were added. The plates were incubated at 37C in a humidified incubator in 5% CO2 for 72 h, and 2 ul lysis buffer (20 mM Tris HCl, 10 mM EDTA, 0.16% saponin, 1.6% triton X, 10X SYBR Green I (supplied as 10,000X final concentration by Invitrogen) was added to each well. The plates were mixed for 25 sec with gentle shaking and incubated overnight at room temperature in the dark. The following morning, fluorescence intensity at 485(14) nm excitation and 535(25) nm emission wavelengths was measured on an EnVision (Perkin Elmer) plate reader. Plate reads were normalized relative to the control inhibitor (0.29 uM artemisinin) and vehicle (DMSO) wells present on each plate and then corrected by an algorithm using vehicle-only control plates at the beginning and end of the compound plate stack. References Shah, S. (2010). The Fever: how malaria has ruled humankind for 500,000 years. New York, Sarah Crichton Books. CDC web site, http://www.cdc.gov/malaria/about/biology/index.html Mu, J., Myers, R.A., Jiang, H., Liu, S., Ricklefs, S., Waisberg, M., Chotivanich, K., Wilairatana, P., Krudsood, S., White, N.J., et Plasmodium falciparum genome-wide scans for positive selection, recombination hot spots and resistance to antimalarial drugs Nature Genetics 2010, 42, pp 268-271 Bennett TN, Paguio, M., Gligorijevic, B., Seudieu, C., Kosar, A. D., Davidson, E., and Roepe, P. D. Novel, rapid, and inexpensive cell-based quantification of antimalarial drug efficacy Antimicrobial Agents Chemother. 2004, 48(5): pp 1807-10 Yuan J, Johnson RL, Huang RL, Wichterman J, Jiang HY, Hayton K, Fidock DA, Wellems TE, Inglese J, Austin CP, Su XZ. […]
# Potency means the concentration at half of the fitted maximal effect.
row,SMILES,Potency
1,CC(CCC#N)[N+](=O)[O-] (stereo not given),inactive
2,COC(=O)C1=C(C(=O)OC)[C@@H]2N(C)c3ccccc3[C@@]23C[C@@H](C(=O)OC)N(C(=O)Nc2cccc(C#N)c2)C3=N1,inactive
3,COc1cccc([C@@H]2[C@H](C)C[C@H]3CC(=O)N4[C@H](CC(=O)N32)C[C@@H](C)[C@@H]4c2cccc(OC)c2)c1,1510 nM (active)
4,CCOC(=O)CN1C(=O)N[C@@H](CCc2ccccc2)[C@H](C(=O)OC)[C@H]1C,inactive
5,CCN1C(=NCCOC)N[C@@H](c2ccccc2)[C@H](C(=O)OC)[C@H]1C,inactive
6,COC(=O)CC=C1c2ccccc2[C@@H](NC(=O)OC)[C@@H]1C,inactive
7,C[C@@H]1C=CCCO[C@]12C(=O)N(Cc1ccc(F)cc1)c1ccccc12,inactive
8,COc1ccc(-c2nc(-c3ccccc3)oc2NC2CCCCC2)cc1,inactive
9,COC(=O)[C@H](COC(C)(C)C)NC(=O)O[C@@H]1C(=O)c2cc(OC)ccc2O[C@H]1c1ccc(OC)c(Br)c1,inactive
10,COC(=O)N1C(C)=Cc2ccccc2C1CC(C)=O (stereo not given),inactive
11,COc1cc2c(cc1OC)[C@@H]1O[C@](CCCCN3C(=O)c4ccccc4C3=O)(C2)OC2=C1C(=O)CC(C)(C)C2,301 nM (active)
12,CCN1C(=NCc2ccccc2)N[C@@H](c2ccccc2)[C@H](C(=O)OC)[C@H]1C,inactive
13,COC(=O)C1=C(C(=O)OC)[C@@H]2N(C)c3ccccc3[C@@]23C[C@@H](C(=O)OC)N(C(=O)c2cc(C)oc2C)C3=N1,inactive
14,CCC(=O)OC1(C)C(=O)C=C2C=C(c3ccsc3)OC=C2C1=O (stereo not given),inactive
15,O=C(NN=C1C[C@@H](O)[C@H](O)[C@H]2[C@@H]3C(=O)N(C[C@@H]4CCCO4)C(=O)[C@@H]3CC[C@H]12)OCc1ccccc1,inactive
16,C=C(C#Cc1ccc(OC)cc1)CCN1C=C(C(=O)OCC)C(c2ccccc2)NC1=O (stereo not given),inactive
17,COC(=O)C=P(c1ccccc1)(c1ccccc1)c1ccccc1,inactive
18,CCN(CCNC(=O)[C@H]1C=C(OC)C(=O)C[C@H](c2ccccc2)[C@@H]1C)C(C)=O,inactive
19,COC(=O)CCC(=O)OC1(C)C(=O)C=C2C=C(C3CC3)N(Cc3ccco3)C=C2C1=O (stereo not given),inactive
20,CCOC(=O)C1=CN(CCNC(=O)OC(C)(C)C)C(=O)NC1c1ccccc1 (stereo not given),inactive

row,SMILES,Potency
1,C=CC1=C2C=C(C3CC3)N(Cc3ccccc3)C=C2C(=O)C(C)(OC(=O)c2ccco2)C1=O (stereo not given),inactive
2,C=CCOC(=O)N[C@H](c1cccc(C(F)(F)F)c1)C(C(C)=O)C(C)=O,inactive
3,CC1(OC(=O)CCc2ccccc2)C(=O)C=C2C=C(C3CC3)OC=C2C1=O (stereo not given),inactive
4,O=C1c2ccccc2C(=O)N1CCCC[C@]12Cc3ccccc3[C@H](O1)c1c(c3ccccc3oc1=O)O2,1510 nM (active)
5,C=CCOC(=O)N[C@H](c1ccco1)C(C(C)=O)C(C)=O,inactive
6,C=CC1=C2C=C(C3CC3)N(CCCOC(C)C)C=C2C(=O)C(C)(OC(=O)c2ccco2)C1=O (stereo not given),inactive
7,CCOC(=O)OC[C@H]1O[C@H](c2cc(C)cc(C)c2)C=C[C@H]1OC(=O)OCC,inactive
8,COC(=O)CC1OC1[C@H](C)[C@@H](OC)C(C)C (stereo not given in full),1690 nM (active)
9,CCOC(=O)CN1C(=O)NC(CCc2ccccc2)C(C(C)=O)=C1C (stereo not given),inactive
10,COC(=O)N1[C@H]2CC[C@@]3(C)CC(=O)C[C@]1(C)C3c1ccccc12,inactive
11,C=C=CCCN1C(=O)NC(c2ccccc2)C(C(=O)OC)=C1C (stereo not given),inactive
12,C=CCC(O)(C#Cc1ccccc1)c1ccccc1 (stereo not given),inactive
13,CC(=O)OC[C@H]1O[C@H](CCON=C(C)CCC(=O)OC[C@H]2O[C@H](C#Cc3ccccc3)C=C[C@H]2Oc2ccc(C)cc2)C=C[C@H]1OC(C)=O,inactive
14,COc1cccc([C@@H]2Oc3ccc(OC)cc3[C@H](O)[C@@H]2O)c1,inactive
15,O=C1[C@H]2[C@@H]3[C@@H](O)[C@H](O)CC(=NOCc4ccccc4)[C@H]3CC[C@H]2C(=O)N1Cc1ccc2c(c1)OCO2,inactive
16,CCCC[C@H]1CN2[C@H](c3ccc(Br)cc3)[C@H](C)CC[C@H]2C(=O)O1,inactive
17,Cc1ccccc1Nc1oc(-c2ccccc2)nc1C(C)(C)C,1900 nM (active)
18,C=CCOC(=O)N[C@H](C[N+](=O)[O-])c1ccccc1,inactive
19,CC1=CC[C@@H](COc2ccccc2)O[C@@]2(C1)C(=O)Nc1cccc(Br)c12,inactive
20,CCOC(=O)CN1C(=O)[C@@]2(CC(C)=C[C@@H](COCc3ccccc3)O2)c2ccccc21,inactive
